Experimental findings from PubChem BioAssay are described below.

For orientation: inhibition means the share of the control response that was lost under treatment.

A number with no mark means an inactive call. How the calls were made is not given here.

For this assay, the target named is Pantothenate synthetase (Mycobacterium tuberculosis (strain ATCC 25618 / H37Rv)) (UniProt P9WIL5). The experiment in a line: Recombinant Mtb pantothenate synthetase (PanC) inhibitors, coupled enzyme, confirmatory (AID 375).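 Further: 0% = full reaction with vehicle and 100% = no enzyme background.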 The following applies: coupled enzyme assay; at 10 µM, hits give high values.
Chain of Pantothenate synthetase (Mycobacterium tuberculosis (strain ATCC 25618 / H37Rv)) (P9WIL5 whole entry, looked up): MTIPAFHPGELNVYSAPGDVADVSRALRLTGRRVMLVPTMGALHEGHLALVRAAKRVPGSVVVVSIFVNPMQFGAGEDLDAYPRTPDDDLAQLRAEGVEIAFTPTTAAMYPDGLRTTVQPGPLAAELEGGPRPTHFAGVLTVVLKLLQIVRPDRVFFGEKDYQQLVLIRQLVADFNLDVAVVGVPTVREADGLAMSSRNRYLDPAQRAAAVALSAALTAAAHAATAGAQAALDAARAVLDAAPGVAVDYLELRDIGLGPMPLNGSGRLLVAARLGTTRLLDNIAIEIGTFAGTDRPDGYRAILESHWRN
For `Cc1ccccc1-c1noc(N)c1C#N`, the inhibition was 0%.

For `Cc1c(Cl)cccc1NC(=O)CCN1CCCCCC1`, the inhibition was 0%.

As for `COc1ccc([C@@H]2Sc3ccccc3N(CCN(C)C)C(=O)[C@@H]2OC(C)=O)cc1`, the inhibition was 2%.

Turning to `CCC(=O)N(Cc1cc2c(C)ccc(C)c2[nH]c1=O)C1CCCCC1`, the inhibition was 0%.

Consider `CCn1c(SCC(=O)Nc2nnc(C)s2)nnc1-c1ccncc1`, for which the inhibition is 1%.

Take `Cc1ccc(S(=O)(=O)NC(C(=O)OCC(=O)NC2CCS(=O)(=O)C2)C(C)C)cc1` (stereo not drawn): the inhibition was 0%.

For the compound `O=S1(=O)CC(N2CCOCC2)c2ccccc21` (stereo not drawn), the inhibition was 0%.

Consider `COCCN1C(=O)C(=O)/C(=C(/O)c2ccc(OC(C)C)cc2)C1c1cccnc1` (stereo not drawn), for which the inhibition is 0%.

As to `C=CCNC(=O)c1ccc(Cl)cc1Cl`, the inhibition was 0%.

`COc1cccc(C(=O)CSc2nnc(COc3cccc4cccnc34)o2)c1`: the inhibition is 0%.

For `Cc1nnc(C)c2c(C)n(Cc3ccc4c(c3)OCO4)c(C)c12`, the inhibition was 0%.

As for `Cc1ccc(O)c(NC(=O)COc2cc(C)ccc2C)c1`, the inhibition was 0%.

Turning to `CCSCCC(NC1=CC(=O)CC(C)(C)C1)C(=O)O` (stereo not drawn), the inhibition was 0%.

Take `Cc1ccc(S(=O)(=O)N2CCCN(S(=O)(=O)C3CCS(=O)(=O)C3)CC2)cc1` (stereo not drawn): the inhibition was 2%.

Turning to `COc1ccc(-c2cc(N3CCCC3)n3ncnc3n2)cc1`, the inhibition was 9%.

Regarding `COc1ccccc1N1CC(C(=O)Nc2cccc(C(=O)O)c2)CC1=O` (stereo not drawn), the inhibition is 0%.

In the case of `OC(CNCC1COc2ccccc2O1)COCc1cccs1` (stereo not drawn), the inhibition is 0%.

With `CCn1cc(C(=O)N2CCCC2)c(=O)c2cc(S(=O)(=O)N3CCOCC3)ccc21`, the inhibition was 0%.
